Sampled rows, rich in hits. Any-hit rate of the full collection: about 9.4%.
SMN2 splice up: qHTS Assay for Enhancers of SMN2 Splice Variant Expression; HEK293 SMN2-luciferase splicing reporter, luminescence, 30-36 h; 2.8% of 210,000 active; Potency, µM (titrated, usually from 46.1 µM), for the others: top-dose activity change, positive = activation, hits mostly activators; further: % of control where 0% means no effect; nearly all actives have a fitted effect of over 55% in size
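HEK293 cells carry an SMN2 […]–luciferase reporter in which exon 7 inclusion puts luciferase in frame. Cells were plated 10-12 h before compound addition, then incubated 30-36 h at 37C. ONE-Glo luminescence was read; sodium butyrate at 4.5 mM final served as control.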
ELG1 repair inh: qHTS screen for small molecules that inhibit ELG1-dependent DNA repair in human embryonic kidney (HEK293T) cells expressing luciferase-tagged ELG1. HEK293T ELG1-luciferase reporter, luminescence, 16 h; DNA damage induced by 5-fluorouridine. Potency, µM (top dose mostly 46.1 µM), for inactives: at the highest dose activity change, negative = inhibition, most hits filed as inhibitors. 2.3% of 330,000 active; further: on the % scale 0 is the no-effect control and ±100 the full control effect; nearly all actives have a fitted effect of over 55% in size
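Luminescence from the luciferase reporter, measured 30 min after ONE-Glo reagent at room temperature, was the read-out. Beforehand, 2,000 cells per well were exposed for 16 hr at 37 °C to 5-fluorouridine together with compound or vehicle.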
FLuc counter: qHTS profiling assay for firefly luciferase inhibitor/activator using purifed enzyme and Km concentrations of substrates (counterscreen for miR-21 project) | purified FLuc, Km substrates, luminescence inhibition | Potency, µM (highest dose often 57.5 µM), without a hit: at the top dose activity change, negative = inhibition, hits mostly inhibitors | AID 588342, 2011 | 6.9% of 360,000 active;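 further: plate controls were vehicle for no effect and reference inhibitor for full effect; nearly all actives have a fitted effect of over 55% in size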
Target sequence (P08659 whole entry, looked up): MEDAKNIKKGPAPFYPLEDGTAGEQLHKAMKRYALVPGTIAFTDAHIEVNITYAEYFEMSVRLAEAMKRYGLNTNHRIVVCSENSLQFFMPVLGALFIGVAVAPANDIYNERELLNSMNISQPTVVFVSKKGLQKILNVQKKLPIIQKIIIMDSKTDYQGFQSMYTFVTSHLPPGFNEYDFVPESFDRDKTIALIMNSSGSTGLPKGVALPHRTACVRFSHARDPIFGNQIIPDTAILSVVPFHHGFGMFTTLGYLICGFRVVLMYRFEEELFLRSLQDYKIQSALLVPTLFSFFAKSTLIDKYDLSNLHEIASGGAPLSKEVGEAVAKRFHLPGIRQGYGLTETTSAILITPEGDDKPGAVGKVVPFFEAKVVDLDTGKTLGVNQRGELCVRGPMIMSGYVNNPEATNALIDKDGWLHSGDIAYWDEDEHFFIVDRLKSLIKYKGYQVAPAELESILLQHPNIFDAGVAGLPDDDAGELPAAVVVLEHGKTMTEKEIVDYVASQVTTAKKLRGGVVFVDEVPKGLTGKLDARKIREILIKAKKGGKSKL
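Purified P. pyralis luciferase (10nM final) with 10uM D-luciferin and 10uM ATP (Km levels) in 50mM Tris acetate pH 7.5, 10mM Mg acetate, 0.01% Tween-20, 0.05% BSA; qHTS 6-point titration, ~60 µM downward; luminescence read.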
Rab9 prom act: qHTS Assay for Rab9 Promoter Activators; 2.8% of 320,000 active; Huh7 Rab9 promoter-luciferase reporter, luminescence, 24 h; AID 485297, 2010; Potency, µM (doses to about 9.22 µM), for inactives: at the highest dose activation, negative = inhibition, hits mostly activators; further: % of control where 0% means no effect; nearly all actives have a fitted effect of over 60% in size
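Cells were plated at 1500 per well in reduced-serum medium with 10% FBS and left 2 h. Compound in DMSO was then added for 24 h at 37 °C. Reporter signal was read by luminescence after 10 min with luciferase detection reagent.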
ELG1 genotoxic: qHTS screen for small molecules that induce genotoxicity in human embryonic kidney (HEK293T) cells expressing luciferase-tagged ELG1 | HEK293T ELG1-luciferase reporter, luminescence, 16 h | Potency, µM (top dose mostly 46 µM), for inactives: at the highest dose activity change, positive = activation, actives largely listed as activators | 1.3% of 330,000 active; further: % of control where 0% means no effect; nearly all actives have a fitted effect of over 60% in size
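Reporter readout depends on ELG1 protein level, which increases with genetic stress. After 16 hr compound exposure at 37 °C, luciferase activity was quantified using ONE-Glo.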
NPC1 prom act: qHTS Assay for NPC1 Promoter Activators; Huh7 NPC1 promoter luciferase reporter, 24 h; Potency, µM (highest dose often 9.22 µM), inactives show at the top dose activation, usual class: activators; AID 485313, 2010; 2.4% of 320,000 active; further: % of control where 0% means no effect; nearly all actives have a fitted effect of over 60% in size
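Stable NPC1-promoter luciferase Huh7 line; cpd (DMSO) 24 h, 37 °C, 5% CO2; Amplite luciferase reagent 10 min RT; luminescence readout. qHTS format.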
* hit, by the source's call; ? = inconclusive; . = no result shown; [ ] = remark or other dose. The call rests on the fitted dose curve; in most records, active means well fitted curve in the direction sought with a large enough effect; inconclusive means small, poorly fitted or top-dose-only effect, or another doubt; inactive means no such curve, though single readings can be large; an effect the other way counts as inactive or inconclusive. Potency means the concentration at half of the fitted maximal effect.

SMILES | SMN2 splice up | ELG1 repair inh | FLuc counter | Rab9 prom act | ELG1 genotoxic | NPC1 prom act
OC[C@H]1O[C@@H](n2cnc3c(N[C@H]4C[C@H]5CC[C@@H]4C5)ncnc32)[C@H](O)[C@@H]1O | 0% | . | . | . | . | .
Cc1cc(N2CCCC2=O)cc(C)c1S(=O)(=O)NCCOc1ccc(C(C)(C)C)cc1 | -93% | 21µM* | 4% | 1% | -7% | -3%
Cc1nnc(SCC(=O)Nc2sc3c(c2C#N)CCCCC3)n1N | 17% | ? | 21µM* | 19% | ? | 26%
CCOC(=O)c1c(C)[nH]c(C)c1S(=O)(=O)N(C)CC(=O)Nc1ccc(C)c(N(C)C)c1 | . | . | -12% | . | . | .
CCCOc1cccc(-c2cc(C(=O)NNC(=S)NCC)c3ccccc3n2)c1 | 21% | 17% | 0.76µM* | ? | 27% | 21%
O=C(O)c1cc2c(s1)-c1ccccc1CC2 | -13%[1.84 µM] | 1% | -16% | 8% | 2% | 2%
CC1CCCCC1NC(=O)COC(=O)c1c2c(nc3ccccc13)/C(=C/c1ccco1)CC2 (stereo not drawn) | 26% | ? | ? | 19% | 1% | 11%
COC(=O)c1ccc(-c2nc3ccccc3[nH]2)cc1 | 8.9µM* | ? | 1.7µM* | 0.5µM* | ? | 0.71µM*
Cc1cc(NC(=O)Cc2ccsc2)ccc1Br | . | 24% | 17µM* | 23% | 2% | 22%
COc1ccccc1Nc1cc(C(=O)NCc2cccnc2)c2ccccc2n1 | . | 11% | 8.5µM* | 4% | 0% | -2%
CCn1nc(C(=O)Nc2ccc(S(=O)(=O)Nc3nccs3)cc2)c2ccccc2c1=O | 14µM* | 1% | 4% | 1% | 5% | 0%
Cc1cc(C2(c3cc(C)c(O)c(C(=O)O)c3)OS(=O)(=O)c3ccccc32)cc(C(=O)O)c1O | -2%[9.22 µM] | . | . | . | . | .
COc1cc(C2Nc3cc(Cl)c(S(N)(=O)=O)cc3S(=O)(=O)N2)ccc1OCc1ccccc1 (stereo not drawn) | 8% | ? | ? | -4% | 16µM* | -2%
CCN1CCN(Cc2c(O)ccc3c2O/C(=C\C=C\c2ccccc2)C3=O)CC1 | -24% | ? | 11µM* | 7% | 0% | 6%
CCc1ccc(-c2nnn(CCC(=O)OC)n2)cc1 | -16% | ? | 15µM* | -10% | 5% | -5%
O=C(Nc1nc2ccc(F)cc2s1)C1CCN(S(=O)(=O)c2cc([N+](=O)[O-])ccc2Cl)CC1 | -2%[1.84 µM] | ? | 11µM* | -19% | -13% | -21%
Cc1csc(SCc2nnc(-c3ccccc3Br)o2)n1 | . | ? | 1.7µM* | 1.8µM* | ? | 1.4µM*
O=C(c1ccc(S(=O)(=O)NCC2CCCO2)cc1)N1CCN(c2cccc(Cl)c2)CC1 (stereo not drawn) | -39% | 9.2µM* | 0% | -27% | -13% | -7%
CCN(CC)C(=N)/C(C#N)=N/Nc1ccc(C)cc1 | . | ? | 9.5µM* | 2µM* | ? | 2µM*
COc1ccc(/C=N/NC(=O)c2nc(-c3ccccc3)cc(-c3ccccc3)n2)cc1OC | -37% | 4.1µM* | 2.4µM* | -3% | -1% | 3%
CCOC(=O)c1nnc(-c2ccccc2)o1 | -8% | 11% | -5% | 1% | 0% | 2%
Clc1ccc(-c2nnc(-c3ccc(Br)cc3)c(N3CCSCC3)n2)cc1 | -8% | ? | -2% | -5% | -5% | -1%
CCOc1ccc(CNC(=O)Cn2nc(C)n3cccc3c2=O)cc1 | . | . | -3% | . | . | .
Cc1ccc(NC(=O)N2CCC(CN3CCC(C)CC3)CC2)cc1F | . | . | 2% | . | . | .
O=C(Nc1ccccc1-c1nc2ccccc2s1)c1cccnc1 | 2% | -2% | 4% | -8% | -2% | -3%
SMILES | SMN2 splice up | ELG1 repair inh | FLuc counter | Rab9 prom act | ELG1 genotoxic | NPC1 prom act
COC(=O)c1ccc(CSc2ncnc3ccccc23)o1 | 14% | -13% | -17% | 1% | -8% | 0%
CCc1ccc(-n2c(C)cc(/C=N/NC(=O)c3ccncc3)c2C)cc1 | -15% | ? | 12µM* | -1% | -11% | 4%
CCOc1ccc(NC(=O)c2ccc3c(c2)CCN3S(=O)(=O)CC)cc1 | . | . | -17% | . | . | .
O=CN1CCN(C(=O)c2ccc(-c3nc4ccccc4s3)s2)CC1 | . | ? | 11µM* | 1.1µM* | ? | 1.8µM*
Cc1ccccc1NC(=O)Cn1c(SCC(=O)Nc2ccc(F)cc2)nc2ccccc21 | . | . | 4% | . | . | .
COc1cc2ccccc2cc1C(=O)NNC(=O)c1ccccc1O | . | 26µM* | ? | 7% | 16% | 2%
Cc1ccc2c(c1)N(C(=O)C1CCN(S(=O)(=O)c3c(C)noc3/C=C/c3ccccc3F)CC1)CCO2 | . | . | -4% | . | . | .
CCC(=O)N1CCc2cc(S(=O)(=O)NCCC(=O)Nc3ccc(OC)c(Cl)c3)ccc21 | -20% | . | 3% | . | . | .
Nc1ccc2c(c1)N1CCN=C1S2 | 5% | 0% | 8% | -4% | 1% | -4%
O=C(Nc1cccc(Cl)c1)c1ccncc1 | ? | 9% | -13% | -4% | 4% | -4%
CCCC(=O)Nc1nnc(SCc2cc(=O)n3cccc(C)c3n2)s1 | . | . | 4% | . | . | .
Cc1ccc2nc(-c3ccc(NC(=O)COc4ccc(Br)cc4Br)cc3)sc2c1 | 2.8µM* | . | 2.1µM* | . | . | .
Cc1cc(C(=O)CN2C(=O)NC(C)(c3ccccc3)C2=O)c(C)n1CC1CCCO1 (stereo not drawn) | 19% | 22% | 17µM* | 2% | 1% | 10%
O=C(Nc1ccccc1N1CCCC1)c1cc(S(=O)(=O)N2CCOCC2)ccc1Cl | . | 2% | 7% | -13% | -1% | -6%
